The source of these data is the supplement of paper PMC9262897, “Low-cost anti-mycobacterial drug discovery using engineered E. coli” (Nature Communications, 2022).

Structures can show the parent of a compound that is named as a salt. ± gives the standard deviation of the averaged measurements.

Common to all, as to experiment: growth (OD600 after 10 h); higher = more growth (less inhibition)
The subject of assay [1] is E. coli TESEC Alr+ wild-type control. The following applies: compound 0.1 mM; raw OD600 reference: median of DMSO wells 0.241, cell-free background 0.041. The protocol:
(§1)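 TESEC Mtb Alr E. coli, or the Alr+ wild-type control, in 384-well plates with Prestwick library compounds at 0.1 mM and 1% DMSO, across arabinose induction levels of 1E3 to 1E7 nM. Growth is read as OD600 after 10 h at 37 °C in triplicate biological replicates.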

Assay [2] relates to E. coli TESEC Mtb Alr. The following applies: compound 0.1 mM. The procedure: as §1
Assay [3] deals with E. coli TESEC Mtb Asd. The following applies: compound 0.1 mM. The procedure: (§2)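 TESEC E. coli strains in which the native enzyme is deleted and replaced by arabinose-inducible Mtb Asd, DapB, CysH or TrpD, each grown in its selective medium. Strains were screened against the Prestwick library at 0.1 mM and 1% DMSO in 384-well format at low and high arabinose induction. Growth is read as OD600 after 10 h in triplicate.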

Assay [4] concerns E. coli TESEC Mtb DapB. The conditions noted are these: compound 0.1 mM. The protocol:
as §2

The test system of assay [5] is E. coli TESEC Alr+ wild-type control. The conditions noted are these: compound 0.1 mM; raw OD600 reference: median of DMSO wells 0.49, cell-free background 0.052. The procedure:
(§3)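 TESEC Mtb Alr E. coli (ΔaraC ΔtolC ΔentC Δalr ΔdadX, arabinose-inducible Mtb Alr) or the Alr+ wild-type control strain, grown in defined M9-fructose medium without D-alanine in 96-well plates with Prestwick library compounds at 0.1 mM and 1% DMSO. Low Alr induction is 0.1 µM arabinose and high induction is 10 mM arabinose.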

The test system of assay [6] is E. coli TESEC Mtb Alr. The conditions noted are these: compound 0.1 mM. The procedure:
as §3
This is another data set of the same source.

[7] abbreviates: arabinose 1000 nM, raw OD600 reference: median of DMSO wells 0.294, cell-free background 0.041.
[8] abbreviates: arabinose 10000 nM, raw OD600 reference: median of DMSO wells 0.264, cell-free background 0.041.
Where [9] appears, read: arabinose 100000 nM, raw OD600 reference: median of DMSO wells 0.201, cell-free background 0.041.
Setting [10] is: arabinose 1000000 nM, raw OD600 reference: median of DMSO wells 0.193, cell-free background 0.041.
Setting [11] is: arabinose 10000000 nM, raw OD600 reference: median of DMSO wells 0.146, cell-free background 0.041.
The mark [12] stands for this setting: arabinose induction (level): High, raw OD600 reference: median of DMSO wells 0.331, cell-free background 0.041.
Where [13] appears, read: arabinose induction (level): Low, raw OD600 reference: median of DMSO wells 0.417, cell-free background 0.041.
Where [14] appears, read: arabinose induction (level): High, raw OD600 reference: median of DMSO wells […], cell-free background 0.041.
The mark [15] stands for this setting: arabinose induction (level): Low, raw OD600 reference: median of DMSO wells 0.227, cell-free background 0.041.
The mark [16] stands for this setting: arabinose 100 nM, raw OD600 reference: median of DMSO wells 0.413, cell-free background 0.052.
Setting [17] is: arabinose 10000000 nM, raw OD600 reference: median of DMSO wells […], cell-free background 0.052.

On to `CCCNC(C)(C)COC(=O)c1ccccc1` [Meprylcaine hydrochloride], for which the growth in assay [1] turned out to be 0.234 ± 0.0059; in assay [2] (setting [7]), 0.298 ± 0.0024; in assay [2] (setting [8]), 0.2777 ± 0.0023; in assay [2] (setting [9]) it was 0.211 ± 0.0098; in assay [2] (setting [10]), 0.215 ± 0.025; in assay [2] (setting [11]), 0.133 ± 0.0041. The growth in assay [3] (setting [12]) worked out at 0.281 ± 0.061; in assay [3] (setting [13]) it was 0.338 ± 0.025; in assay [4] (setting [14]) it was 0.182 ± 0.022; in assay [4] (setting [15]), 0.221 ± 0.0093; in assay [5], 0.6187 ± 0.0042; in assay [6] (setting [16]), 0.419 ± 0.0049. Also, in assay [6] (setting [17]), the growth is 0.339 ± 0.0092.

On to `COc1ccc(C(=O)c2ccccc2O)c(O)c1` [Dioxybenzone], for which the growth in assay [1] was found to be 0.125 ± 0.0069; in assay [2] (setting [7]), 0.116 ± 0.0049; in assay [2] (setting [8]), 0.124 ± 0.0053; in assay [2] (setting [9]), 0.107 ± 0.005; in assay [2] (setting [10]) it was 0.085 ± 0.0034; in assay [2] (setting [11]), 0.107 ± 0.0014. Further, the growth stood at 0.261 ± 0.022 in assay [3] (setting [12]); 0.197 ± 0.0098 in assay [3] (setting [13]); 0.183 ± 0.014 in assay [4] (setting [14]); 0.23 ± 0.016 in assay [4] (setting [15]); 0.355 ± 0.014 in assay [5]; 0.352 ± 0.05 in assay [6] (setting [16]). Moreover, in assay [6] (setting [17]), the growth worked out at 0.152 ± 0.014.

As for `CC[C@H]1OC(=O)C[C@@H](O)[C@H](C)[C@@H](O[C@@H]2O[C@H](C)[C@@H](O[C@H]3C[C@@](C)(O)[C@@H](O)[C@H](C)O3)[C@H](N(C)C)[C@H]2O)[C@@H](CC=O)C[C@@H](C)C(=O)/C=C/C(C)=C/[C@@H]1CO[C@@H]1O[C@H](C)[C@@H](O)[C@@H](OC)[C@H]1OC` [Tylosin], the growth in assay [1] is 0.04133 ± 5.8e-05; in assay [2] (setting [7]) it was 0.0588 ± 0.0023; in assay [2] (setting [8]), 0.0397 ± 0.00017; in assay [2] (setting [9]), 0.0503 ± 0.0012; in assay [2] (setting [10]), 0.03953 ± 0.00032; in assay [2] (setting [11]), 0.0429 ± 0.0013. Further, the growth in assay [3] (setting [12]) was 0.0667 ± 0.004; in assay [3] (setting [13]), 0.0597 ± 0.0035; in assay [4] (setting [14]), 0.0739 ± 0.0012; in assay [4] (setting [15]) it was 0.0754 ± 0.0056; in assay [5] it was 0.0591 ± 0.00044; in assay [6] (setting [16]) it was 0.249 ± 0.12. In assay [6] (setting [17]), the growth was 0.0521 ± 0.00046.

Regarding `CC1=C(/C=C/C(C)=C/C=C/C(C)=C/C(=O)O)C(C)(C)CCC1` [Retinoic acid], the growth was found to be 0.281 ± 0.008 in assay [1]; 0.309 ± 0.012 in assay [2] (setting [7]); 0.262 ± 0.006 in assay [2] (setting [8]); 0.246 ± 0.0066 in assay [2] (setting [9]); 0.149 ± 0.006 in assay [2] (setting [10]); 0.162 ± 0.015 in assay [2] (setting [11]). Moreover, the growth in assay [3] (setting [12]) is 0.355 ± 0.11; in assay [3] (setting [13]), 0.41 ± 0.0091; in assay [4] (setting [14]), 0.186 ± 0.0028; in assay [4] (setting [15]), 0.2256 ± 0.00047; in assay [5], 0.476 ± 0.045; in assay [6] (setting [16]) it was 0.45 ± 0.0056. For the same compound, the growth in assay [6] (setting [17]) is 0.301 ± 0.013.

With `CCn1cc(C(=O)O)c(=O)c2cc(F)c(N3CCN(C)CC3)cc21` [Pefloxacine], the growth turned out to be 0.0478 ± 0.00026 in assay [1]; 0.0453 ± 0.00047 in assay [2] (setting [7]); 0.0396 ± 0.00047 in assay [2] (setting [8]); 0.0454 ± 0.0017 in assay [2] (setting [9]); 0.04 ± 0.00096 in assay [2] (setting [10]); 0.05157 ± 0.0004 in assay [2] (setting [11]). Further, the growth in assay [3] (setting [12]) came out at 0.0645 ± 0.0063; in assay [3] (setting [13]) it was 0.0631 ± 0.0043; in assay [4] (setting [14]) it was 0.0696 ± 0.0096; in assay [4] (setting [15]), 0.0585 ± 0.002; in assay [5], 0.0507 ± 0.0001; in assay [6] (setting [16]) it was 0.0539 ± 0.00064. In addition, the growth in assay [6] (setting [17]) was 0.0515 ± 0.00064.

Turning to `CN1CCC(=C2c3ccccc3CCc3cccnc32)CC1` [Azatadine maleate], the growth in assay [1] is 0.1961 ± 0.0017; in assay [2] (setting [7]), 0.271 ± 0.0097; in assay [2] (setting [8]) it was 0.256 ± 0.0041; in assay [2] (setting [9]), 0.178 ± 0.0055; in assay [2] (setting [10]), 0.18 ± 0.0037; in assay [2] (setting [11]) it was 0.132 ± 0.0041. The growth in assay [3] (setting [12]) was determined as 0.209 ± 0.017; in assay [3] (setting [13]), 0.313 ± 0.045; in assay [4] (setting [14]), 0.18 ± 0.014; in assay [4] (setting [15]), 0.186 ± 0.018; in assay [5] it was 0.59 ± 0.059; in assay [6] (setting [16]), 0.4 ± 0.013. The compound also had a growth in assay [6] (setting [17]) of 0.338 ± 0.018.

Take `CC(=O)Oc1ccc(C(c2ccc(OC(C)=O)cc2)c2ccccn2)cc1` [Bisacodyl]: the growth in assay [1] was 0.202 ± 0.0032; in assay [2] (setting [7]), 0.245 ± 0.018; in assay [2] (setting [8]), 0.289 ± 0.016; in assay [2] (setting [9]), 0.219 ± 0.031; in assay [2] (setting [10]) it was 0.201 ± 0.0038; in assay [2] (setting [11]), 0.168 ± 0.0065. In addition, the growth in assay [3] (setting [12]) came out at 0.354 ± 0.011; in assay [3] (setting [13]) it was 0.24 ± 0.028; in assay [4] (setting [14]), 0.19 ± 0.011; in assay [4] (setting [15]), 0.2324 ± 0.0015; in assay [5], 0.5 ± 0.016; in assay [6] (setting [16]), 0.39 ± 0.0062. In assay [6] (setting [17]), this compound gave a growth of 0.39 ± 0.0069.

As for `NCc1ccc(S(N)(=O)=O)cc1` [Mafenide hydrochloride], the growth in assay [1] was determined as 0.248 ± 0.0039; in assay [2] (setting [7]), 0.295 ± 0.021; in assay [2] (setting [8]), 0.259 ± 0.0097; in assay [2] (setting [9]) it was 0.187 ± 0.015; in assay [2] (setting [10]), 0.177 ± 0.0036; in assay [2] (setting [11]) it was 0.14 ± 0.0058. Also, the growth came to 0.358 ± 0.018 in assay [3] (setting [12]); 0.41 ± 0.044 in assay [3] (setting [13]); 0.199 ± 0.0035 in assay [4] (setting [14]); 0.251 ± 0.032 in assay [4] (setting [15]); 0.418 ± 0.046 in assay [5]; 0.418 ± 0.0068 in assay [6] (setting [16]). Moreover, in assay [6] (setting [17]), the growth stood at 0.373 ± 0.018.
